# Assay results published in the supplement of paper PMC11732987, “Enantioselective OTUD7B fragment discovery through chemoproteomics screening and high-throughput optimisation” (Communications Chemistry, 2025).
# Unmarked numbers belong to inactive results.
# Molecular target: T1, USP38 (UniProt Q8NB14)
# T1 sequence (whole entry): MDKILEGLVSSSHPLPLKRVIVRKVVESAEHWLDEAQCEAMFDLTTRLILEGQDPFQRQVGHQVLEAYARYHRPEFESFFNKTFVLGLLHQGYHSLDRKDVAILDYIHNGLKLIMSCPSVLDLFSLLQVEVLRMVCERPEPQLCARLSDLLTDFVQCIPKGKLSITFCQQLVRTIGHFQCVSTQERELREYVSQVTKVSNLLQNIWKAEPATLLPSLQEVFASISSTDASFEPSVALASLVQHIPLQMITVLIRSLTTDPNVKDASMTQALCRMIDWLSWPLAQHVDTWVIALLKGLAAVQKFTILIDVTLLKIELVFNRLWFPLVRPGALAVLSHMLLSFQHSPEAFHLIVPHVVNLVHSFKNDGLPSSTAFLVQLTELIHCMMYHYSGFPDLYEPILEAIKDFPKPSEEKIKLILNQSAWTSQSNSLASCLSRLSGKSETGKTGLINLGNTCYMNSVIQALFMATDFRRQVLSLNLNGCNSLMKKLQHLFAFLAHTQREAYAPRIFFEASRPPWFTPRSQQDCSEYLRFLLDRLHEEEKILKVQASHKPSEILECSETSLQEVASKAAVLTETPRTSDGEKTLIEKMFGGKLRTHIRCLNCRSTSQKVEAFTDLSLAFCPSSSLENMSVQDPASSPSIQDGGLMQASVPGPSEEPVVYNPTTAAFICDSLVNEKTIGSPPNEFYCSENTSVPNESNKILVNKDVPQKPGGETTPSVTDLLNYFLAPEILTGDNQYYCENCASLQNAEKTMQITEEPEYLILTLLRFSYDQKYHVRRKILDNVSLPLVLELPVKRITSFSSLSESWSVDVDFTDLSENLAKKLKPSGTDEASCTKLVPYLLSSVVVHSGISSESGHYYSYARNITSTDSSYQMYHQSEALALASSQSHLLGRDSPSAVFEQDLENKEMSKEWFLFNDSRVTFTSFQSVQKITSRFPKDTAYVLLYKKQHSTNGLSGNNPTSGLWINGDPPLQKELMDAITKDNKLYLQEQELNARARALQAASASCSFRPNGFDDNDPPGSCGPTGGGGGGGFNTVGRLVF
# Assay: log2 ratio of Biotin-Ahx-Ub-VS probe labelling (compound/DMSO); higher = less target engagement, active = hit call of the paper (q ≤ 0.05, log2 ratio ≤ -1)
# Details: compound concentration: 50uM; treatment time: 3 h
# Procedure: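 Round 2 competitive ABPP in HEK293T lysate. Purified HTC-D2B compounds were tested at 50 and 200 µM for 3 h, followed by Biotin-Ahx-Ub-VS enrichment and diaPASEF LC-MS/MS. Values are the average log2 ratio (compound/DMSO) from an unpaired t-test (n=3 treated, n=26 DMSO).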
row,Compound,log2 ratio of Biotin-Ahx-Ub-VS probe labelling
1,O=C(CCl)N1CCc2cc(Cl)c(Cl)cc2C1,0.253
2,Cc1ccccc1COc1cccc(CN(C)C(=O)CCl)c1,-0.192
3,COc1cccc(CN(CCCc2ccccc2)C(=O)CCl)c1,-0.105
4,O=C(CCl)NC1CCOc2ccc(Cl)cc21 (stereo unspecified),0.126
5,O=C(CCl)N[C@H]1CCCc2ccccc21,0.0645
6,COc1ccc(CN(C)C(=O)CCl)cc1,0.023
7,Cl.Cl.O=C(CCl)N1CCc2nc(N3CCN(c4ccc(F)cc4)CC3)ncc2C1,0.202
8,O=C(CCl)NC1CCCc2ccccc21 (stereo unspecified),0.0146
9,O=C(CCl)N1Cc2sccc2C(O)C1 (stereo unspecified),0.173
10,O=C(CCl)N1CCc2nocc2C1,-0.0321
11,O=C(CCl)N1CCc2nc(-c3ccccc3)ncc2C1,0.272
12,CCCC1c2cc(OC)c(OC)cc2CCN1C(=O)CCl (stereo unspecified),-0.184
13,CN(Cc1ccccc1)C(=O)CCl,-0.0215
14,O=C(CCl)N1CCc2scc(Br)c2C1,0.0294
15,O=C(CCl)NC(c1cccs1)C1CCCC1 (stereo unspecified),0.192
16,CCC1c2cc(Cl)c(OC)cc2CCN1C(=O)CCl (stereo unspecified),0.207
17,O=C(CCl)NC1CCSc2ccccc21 (stereo unspecified),0.05
18,CN(Cc1cccc(Br)c1)C(=O)CCl,0.171

# Same assay, conditions: compound concentration: 200uM; treatment time: 3 h
row,Compound,log2 ratio of Biotin-Ahx-Ub-VS probe labelling
1,O=C(CCl)N1CCc2cc(Cl)c(Cl)cc2C1,-0.962
2,Cc1ccccc1COc1cccc(CN(C)C(=O)CCl)c1,-0.383
3,COc1cccc(CN(CCCc2ccccc2)C(=O)CCl)c1,-0.679
4,O=C(CCl)NC1CCOc2ccc(Cl)cc21 (stereo unspecified),-0.261
5,O=C(CCl)N[C@H]1CCCc2ccccc21,-0.252
6,COc1ccc(CN(C)C(=O)CCl)cc1,-0.826
7,Cl.Cl.O=C(CCl)N1CCc2nc(N3CCN(c4ccc(F)cc4)CC3)ncc2C1,-0.918
8,O=C(CCl)NC1CCCc2ccccc21 (stereo unspecified),-0.162
9,O=C(CCl)N1Cc2sccc2C(O)C1 (stereo unspecified),-0.212
10,O=C(CCl)N1CCc2nocc2C1,-0.473
11,O=C(CCl)N1CCc2nc(-c3ccccc3)ncc2C1,-0.407
12,CCCC1c2cc(OC)c(OC)cc2CCN1C(=O)CCl (stereo unspecified),-0.48
13,CN(Cc1ccccc1)C(=O)CCl,-0.641
14,O=C(CCl)N1CCc2scc(Br)c2C1,-0.844
15,O=C(CCl)NC(c1cccs1)C1CCCC1 (stereo unspecified),-0.22
16,CCC1c2cc(Cl)c(OC)cc2CCN1C(=O)CCl (stereo unspecified),-0.934
17,O=C(CCl)NC1CCSc2ccccc21 (stereo unspecified),-0.3
18,CN(Cc1cccc(Br)c1)C(=O)CCl,-0.322
